Results on 66 molecules are retold here after ChEMBL document CHEMBL3988442, “University of Dundee, Small-Polar-MMV Screening Library” (2021).

“And” between values parts separate entries of the source, which are not always exact repeats. Equal values may be shown once. Among all 38,000 compounds or so, about 1,200 (3.2%) showed an effect of 50% or more. The median lay at about -58%. Shown is part of a subset that was picked to be rich in strong results.

The assay deals with Plasmodium falciparum. Briefly: Calibr Malaria Delayed Death Assay SOP. The assay is classed as functional, organism-based. Particulars: concentration 4.99e-06 (unit not given; other assays of the set use mol/L). The arrangement: scale not given: in the data most compounds retested in dose-response had high values.

`CN1CCC(N(C)C[C@H]2CC[C@@H](Cc3cccc(CO)c3)O2)CC1`: the “Percent Effect” value was -136%.

On to `Fc1cccc(OC2CCN(CCn3cc4ccccc4n3)CC2)c1`, for which the “Percent Effect” value is recorded as -79.08%.

Take `Cc1[nH]c(=O)[nH]c(=O)c1CN1CCCC(CCc2ccc(F)c(F)c2)C1` (stereo unspecified): the “Percent Effect” value is reported as -43.91%.

`CCOCC1CCN(C(=O)Nc2ccc3c(c2)CCCO3)C1` (stereo unspecified): the “Percent Effect” value is given as -56.87%.

As for `CCC(NC(N)=O)c1ccccc1OCC(=O)N1CCCC1` (stereo unspecified), the “Percent Effect” value is reported as -42%.

Take `CC(C)N(CCNC(=O)c1ccc(S(=O)(=O)NC2CC2)cc1)C(C)C`: the “Percent Effect” value is 3.108%.

With `NC(=O)CCC1CCCN(c2ccc3ccc(F)cc3n2)C1` (stereo unspecified), the “Percent Effect” value was -163.3%.

With `O=C(O)C(F)(F)F.O=C(O)C(F)(F)F.O=C(O)C(F)(F)F.c1coc(CN2CCC3(CC2)COCCN(CCN2CCCC2)C3)c1`, the “Percent Effect” value is -114.4%.

With `CCNS(=O)(=O)c1cccc(CSC)c1`, the “Percent Effect” value is -125.2%.

Regarding `Fc1cnc(N2C[C@H]3CCC[C@@]3(COc3ccccn3)C2)nc1.O=C(O)C(F)(F)F.O=C(O)C(F)(F)F`, the “Percent Effect” value is recorded as 3.485%.

As to `COc1ccc(-c2noc(CN3CC(n4cc(C)cn4)C3)n2)cc1`, the “Percent Effect” value is -35.96%.

Turning to `CN(Cc1ncc(-c2ccccc2)o1)CC1CCCN1c1cccnn1` (stereo unspecified), the “Percent Effect” value is -41.68%.

Regarding `CCn1ccnc1CN1CCCC1c1c(C)nn(C)c1OC` (stereo unspecified), the “Percent Effect” value is reported as -32.78%.

For the molecule `CCCc1cncnc1N1CCC(NCc2ccncc2)CC1`, the “Percent Effect” value is 65.25%.

On to `COc1ccc(CN2C[C@@H]3OCCN(CCN(C)C)[C@@H]3C2)cc1.O=C(O)C(F)(F)F.O=C(O)C(F)(F)F.O=C(O)C(F)(F)F`, for which the “Percent Effect” value amounted to 65.18%.

Consider `CCC(NCc1ccccc1Cl)c1ccccc1OCC(=O)NC` (stereo unspecified), for which the “Percent Effect” value was 73.2%.

In the case of `CCNC(=O)C1CCCN(C(=O)Nc2ccc3c(c2)CCCN3C)C1` (stereo unspecified), the “Percent Effect” value was 9.496%.

`Cc1ccc2nc(C3CCCN3C(=O)c3cc(=O)[nH]c(=O)[nH]3)[nH]c2c1` (stereo unspecified): the “Percent Effect” value is reported as -24.73%.

Take `Cc1[nH]ncc1C(=O)NCC(CO)Cc1ccc(Cl)cc1` (stereo unspecified): the “Percent Effect” value is -37.01%.

`Cc1cc(N2CCCC(c3[nH]ncc3Cc3ccccc3)C2)nc(N)n1` (stereo unspecified): the “Percent Effect” value is recorded as 72.87%.

Regarding `CNc1nc(C)c(C(=O)N2C[C@@H](C(=O)O)[C@H](C3CC3)C2)s1`, the “Percent Effect” value is on record as -129.8%.

With `CCC(CO)N(CC=C(C)C)Cc1ccsc1` (stereo unspecified), the “Percent Effect” value amounted to 20.66%.

`Cc1cc(C(=O)N2CCCC2)ccc1NCc1nc(CC(C)C)no1`: the “Percent Effect” value was -36.08%.

On to `CCc1cnc(N)nc1NCCC(=O)NC1CCCCC1`, for which the “Percent Effect” value is -82.55%.

With `Cc1nn(C)c2nc(N3CCCC3c3nccs3)sc12` (stereo unspecified), the “Percent Effect” value is -63.74%.

With `COc1ccc(C(C(=O)O)N(C)CCN2CCOCC2)c(C)c1` (stereo unspecified), the “Percent Effect” value is listed as -92.34%.

Turning to `CCOCc1nc2c(c(NC(CC)c3cccnc3)n1)CCNCC2` (stereo unspecified), the “Percent Effect” value was -63.2%.

For `Cc1ccc(-c2ccc(C3CNCCO3)nc2)cc1.Cl` (stereo unspecified), the “Percent Effect” value is given as 82.68%.

Take `Fc1cnc(N2CCCC3(CCN(Cc4cccs4)C3)C2)nc1.O=C(O)C(F)(F)F.O=C(O)C(F)(F)F` (stereo unspecified): the “Percent Effect” value is given as 67.75%.

As for `Cc1nc2c(c(NC3CC3)n1)CCN(C(=O)CCc1cccnc1)CC2`, the “Percent Effect” value is -33.43%.

Turning to `CC(=O)Nc1cccc(CN2CCCC2C(=O)Nc2nccs2)c1` (stereo unspecified), the “Percent Effect” value was -76.05%.

For the molecule `CC(C)c1nnc(CN(C)Cc2ccccc2-c2ccccc2)o1`, the “Percent Effect” value is -137.8%.

Regarding `COCCn1ccnc1C1CCN(C(=O)CSc2nnc(C)s2)CC1`, the “Percent Effect” value is reported as -110.9%.

Turning to `C[C@]1(O)CN(Cc2cccc(C(=O)O)c2)CC[C@@H]1Oc1cccc(F)c1`, the “Percent Effect” value is recorded as -94.06%.

For the molecule `Clc1ccccc1C1(c2ccnc(-c3ncccn3)n2)CCNCC1`, the “Percent Effect” value was -58.98%.

With `CCn1nc(C)c(C(=O)N2C[C@@H](CN(C)C)[C@@H](CO)C2)c1C`, where the note is “4.99 µM”, the “Percent Effect” value is -17.38% and -19.57%.

Regarding `Cc1ccc(CS(=O)(=O)N2Cc3c(CN(C)C)nn(C)c3C2)cc1.O=C(O)C(F)(F)F`, the “Percent Effect” value is 28.75%.

For `CCC(=O)N1CCCC1c1csc(Nc2cnccn2)n1` (stereo unspecified), the “Percent Effect” value is reported as -46.83%.

With `Cc1cc(CN2CCN(Cc3cc(C#N)ccc3F)CC2)no1`, the “Percent Effect” value is -43.24%.

On to `COc1c(CNC2CCCc3ccccc32)c(C(C)C)nn1C` (stereo unspecified), for which the “Percent Effect” value turned out to be 63.84%.

In the case of `CC(C)(C(=O)NCC(N)=O)c1ccccc1F`, the “Percent Effect” value was -66.81%.

Turning to `Cc1nc(CN2CCCC(NCc3cccc4ccccc34)C2)no1` (stereo unspecified), the “Percent Effect” value is reported as 57.02%.

For the molecule `CCc1nc(C(=O)N2CCN(C)c3ccccc32)c[nH]1`, the “Percent Effect” value was -108.8%.

As to `Fc1ccc(CN2C[C@@H]3OCCN(CCN4CCCC4)[C@@H]3C2)cc1.O=C(O)C(F)(F)F.O=C(O)C(F)(F)F.O=C(O)C(F)(F)F`, the “Percent Effect” value was -79.23%.

Regarding `CN1CCC(N(Cc2ccco2)S(=O)(=O)c2ccc(Br)cc2Cl)CC1`, the “Percent Effect” value was 73.43%.

As for `CCn1cc(-c2nn3c(C(C)C)nnc3s2)c(C)n1`, the “Percent Effect” value is -104%.

Turning to `CCN(C)C(=O)Nc1cc(F)c(OC)cc1F`, the “Percent Effect” value is given as -13.37%.

Consider `O=C(NCc1ccco1)[C@@H]1CCO[C@@H]2CCN(c3ncccn3)C[C@H]21.O=C(O)C(F)(F)F`, for which the “Percent Effect” value is listed as -31.43%.

For `Cc1nnc(C(NS(=O)(=O)c2cc(F)c(C)cc2F)C(C)C)[nH]1` (stereo unspecified), the “Percent Effect” value is -26.37%.

Regarding `COCC1c2c(cnn2C)CCN1Cc1ccco1.O=C(O)C(F)(F)F.O=C(O)C(F)(F)F` (stereo unspecified), the “Percent Effect” value was -7.218%.

`Cc1ccc(C(=O)N(Cc2cccnc2)C[C@@H]2CCC(=O)N2)s1`: the “Percent Effect” value is reported as -86.25%.

Take `CCCN1CCCN(S(=O)(=O)c2cnc3onc(C)c3c2)CC1`: the “Percent Effect” value was -59.23%.

For `Fc1ccc(C2CN(CCc3ccncc3)CCO2)cc1` (stereo unspecified), the “Percent Effect” value is given as -59.94%.

For the molecule `O=C(O)[C@@H]1CN(C(=O)c2ccc(F)c(F)c2)C[C@H]1c1cccc(F)c1`, the “Percent Effect” value is on record as -108.3%.

On to `CCc1nccn1-c1cncc(C2CCCN2Cc2ccccn2)n1` (stereo unspecified), for which the “Percent Effect” value is -28.75%.

Take `CCN1CC(c2ccccc2)CC2(CCN(Cc3ncc[nH]3)CC2)C1` (stereo unspecified): the “Percent Effect” value stood at 87.85%.

In the case of `O=S(=O)(Cc1ccccc1)NCc1ccco1`, the “Percent Effect” value was -115.6%.

In the case of `Cc1cc(C(=O)N2CCCC(c3cc(C(F)(F)F)[nH]n3)C2)[nH]n1` (stereo unspecified), the “Percent Effect” value is -117%.

In the case of `CCN(CC)CCNC(=O)c1ccc(-n2ccc3ccccc32)s1`, the “Percent Effect” value was determined as 90.12%.

Consider `CC(C)c1cccc(S(=O)(=O)NCCCN2CCC(O)CC2)c1`, for which the “Percent Effect” value was 31.74%.

In the case of `Cc1ccc(C)c(-n2ccc3nc(N4CCCC4)ncc3c2=O)c1`, the “Percent Effect” value was -31.4%.

Consider `CC(=O)c1c(C)nn(CC(=O)Nc2ccc(F)cc2)c1C`, for which the “Percent Effect” value is listed as -45.58%.

For the molecule `Cc1cc(N2CCCC(O)(CN(C)C)C2)c2cc3c(cc2n1)OCO3` (stereo unspecified), the “Percent Effect” value came to 79.58%.

As to `CC(NC(=O)N1CCCCCC1)c1ccc(S(N)(=O)=O)cc1` (stereo unspecified), the “Percent Effect” value is reported as -106.8%.

Turning to `COCc1nc(CNC(=O)C(C)n2ccnc2C(C)C)no1` (stereo unspecified), the “Percent Effect” value was -17.51%.

With `CN(C)[C@@H]1CCN(S(=O)(=O)c2cn(C)cn2)[C@H]1Cc1cccnc1.O=C(O)C(F)(F)F.O=C(O)C(F)(F)F.O=C(O)C(F)(F)F`, the “Percent Effect” value was -62.43%.
